In the library only some 2.4% were active in any assay of this set; here they are far more common.
M1 ag parental – nonselective activator or artifact in parental CHO-K1 cells; Fluo-8 calcium fluorescence; scaled to maximal ATP response, vehicle zero; 0.48% of 360,000 active; activation, % at 3 µM; AID 602248; in the data active = activation above about 15%;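 note: untransfected CHO-K1 host cells lacking M1 receptor as counterscreen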
CHRM1 PAM – positive allosteric modulators of human M1 muscarinic receptor; 0.088% of 360,000 active; P11229; AID 588819; activation, % at 3 µM; CHO-K1 hM1, Fluo-8 calcium fluorescence, ACh EC20; 0% = ACh EC20, 100% = maximal ACh; in the data active = activation above about 19%, passing the limit was not always enough
Target sequence (P11229 whole entry, looked up): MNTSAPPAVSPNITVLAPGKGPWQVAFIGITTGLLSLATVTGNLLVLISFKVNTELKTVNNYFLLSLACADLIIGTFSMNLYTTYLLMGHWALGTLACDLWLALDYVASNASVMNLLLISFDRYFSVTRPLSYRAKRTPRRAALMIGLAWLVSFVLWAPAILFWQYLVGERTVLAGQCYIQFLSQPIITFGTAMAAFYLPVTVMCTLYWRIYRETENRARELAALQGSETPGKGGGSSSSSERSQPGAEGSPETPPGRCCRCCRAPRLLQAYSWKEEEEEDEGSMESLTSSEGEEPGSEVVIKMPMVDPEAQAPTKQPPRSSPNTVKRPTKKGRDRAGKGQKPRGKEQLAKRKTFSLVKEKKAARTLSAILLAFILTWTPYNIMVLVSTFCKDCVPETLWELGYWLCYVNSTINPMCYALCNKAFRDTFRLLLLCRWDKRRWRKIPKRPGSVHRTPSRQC
M1 ag – activates human CHRM1 receptor; P11229; CHO-K1 hM1, Fluo-8 calcium fluorescence, agonist mode; 0% DMSO, 100% acetylcholine EC100; activation, % at 3 µM; 0.33% of 360,000 active; AID 588814;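 active = activation above the run's mean compound activation plus 3 SD, cut at about 16% in these data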;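 note: peak over basal fluorescence ratio within a 140 s kinetic read after compound addition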
CHRM1 antagonist – blocks human M1 muscarinic receptor; P11229; 1.3% of 360,000 active; inhibition, % at 3 µM; CHO-K1 hM1, Fluo-8 calcium fluorescence, ACh EC80 antagonist;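 active = percent inhibition above its own plate's cutoff, namely the mean of that plate's compound wells plus 3 SD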;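 note: peak over basal fluorescence ratio during 140 s after agonist addition; 0% = ACh EC80 plus DMSO and 100% = DMSO alone without agonist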
M1 PAM parental – counter-screen for M1 PAMs: effect in parental CHO-K1 cells. ATP EC20, Fluo-8 calcium fluorescence; 0% at ATP EC20, 100% at ATP max. activation, % at 3 µM. 0.02% of 360,000 active. AID 602247;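 active = activation above the run cutoff, the mean activation of all test compounds plus 3 SD, cut at about 40% in these data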;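 note: peak over basal fluorescence ratio in a 140 s read after ATP addition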
CHO-K1 Ca antag – counter-screen for M1 antagonists: effect in parental CHO-K1 cells | 0.6% of 360,000 active | inhibition, % at 3 µM | ATP-induced calcium, Fluo-8 fluorescence;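 active = inhibition above a per-plate cutoff, the plate's mean sample inhibition plus 3 SD, cut at about 24% in these data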;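 note: 0% = DMSO plus EC80 ATP and 100% = DMSO alone without ATP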
The depositor's hits bear a star; . = not tested or not shown.

SMILES	M1 ag parental	CHRM1 PAM	M1 ag	CHRM1 antagonist	M1 PAM parental	CHO-K1 Ca antag
COc1ccc(OC)c(NS(=O)(=O)c2cccc3cccnc23)c1	2	8	-4	-13	10	-4
C[C@@H]1CN([C@H](C)CO)C(=O)CCCn2nncc2CO[C@H]1CN(C)Cc1ccc(Oc2ccccc2)cc1	1	-32	-11	54*	15	-6
CCc1nc2ccccc2c(C(=O)OCC(=O)Nc2cccc(S(=O)(=O)N3CCOCC3)c2)c1C	3	-9	-4	28*	-6	15
COCCCNC(=O)N1c2ccccc2Sc2ccccc21	1	19	-7	-21	15	-6
CCOc1ccc2nc(NC(=O)C3CSC4(C)CCC(=O)N34)sc2c1 (stereo not given)	1	4	-3	-7	7	-18
COc1cc(/C=C2\SC(N3CCC(C)CC3)=NC2=O)ccc1O	-1	1	-7	-8	-9	-14
C/C(=N\NC(=O)c1ccccc1)c1ccc(-n2ccnc2)cc1	0	-6	-5	10	-14	28*
Cc1cccnc1NC(=O)CSc1nnc(CNC(=O)c2cccc([N+](=O)[O-])c2)n1C	1	7	-6	-10	18	-21
CC(=O)N1CSCC1C(=O)NNS(=O)(=O)c1ccccc1 (stereo not given)	0	8	0	-26	1	1
O=S1(=O)CC(N2CCSCC2)CN1Cc1cn(Cc2ccc(F)cc2)nn1 (stereo not given)	0	.	.	.	0	-5
c1ccc(CC2CCCNC2)cc1 (stereo not given)	0	-11	22*	23	22	-20
CCCCCC[n+]1ccccc1/C=C/c1ccc(N(C)C)cc1	36*	-33	30*	74*	-7	51*
Cc1ccc(S(=O)(=O)N2CCN(CC(=O)N/N=C/c3ccco3)CC2)cc1	-1	4	-3	1	-3	11
c1ccc(-c2nn3c(C4CCCCC4)nnc3s2)nc1	0	4	-1	-5	14	-2
COC(=O)c1c(C)[nH]c(C(=O)C(C)OC(=O)c2cc(C)oc2C)c1C (stereo not given)	7	-16	-1	28*	-25	11
COc1cccc(C(=O)C2CCCN(Cc3cn[nH]c3C3CCCCC3)C2)c1 (stereo not given)	0	-23	-13	27	-12	17
COc1ccc(NC(=O)CN2CCC(C(=O)c3ccc(F)cc3)CC2)c(OC)c1	37*	-1	-2	2	-9	-11
Cc1cc2c(N=NC(=O)CCc3ccccc3)c(O)[nH]c2cc1Br	0	11	0	-13	16	-10
COc1ccc(-c2csc(N(CCCN(C)C)C(=O)c3ccccc3C)n2)cc1	3	-16	-9	14	16	-12
CC(NC(=O)c1ccccc1NC(=O)CN1CCN(c2ccccc2O)CC1)c1ccccc1 (stereo not given)	4	-5	2	13	21	-21
CCOC(=O)c1ccn(CSc2c(F)c(F)cc(F)c2F)n1	0	-14	-2	33*	-12	21
Cc1cc(C(=O)COC(=O)c2n[nH]c(=O)c3ccccc23)c(C)n1C	0	-12	-1	28*	-7	6
NC(=O)c1nc(C(=O)N2CCN(c3ccccc3)CC2)c2ccccc2n1	0	19	8	-7	-17	-3
COc1ccc(S(=O)(=O)N2CCc3ccccc32)cc1C(=O)O	2	5	-5	-15	23	-17
O=S(=O)(NCC1CCN(Cc2ccccc2)CC1)c1ccccc1C(F)(F)F	1	-1	-12	-2	2	-13
CCOC(=O)N1CCC(NC2CCCCCCC2)CC1	2	-27	-7	74*	1	-4
CCNC(=O)C1CCCN(C(=O)c2cc(OC)c(OC)c(OC)c2)CC1 (stereo not given)	1	7	-1	-15	14	0
O=C(O)c1ccc(NC(=S)NC(=O)c2cccc(COc3ccccc3)c2)cc1	0	5	-4	4	19	-11
CCOC(=O)C1CCCN(C2CC(=O)N(c3ccc(N4C(=O)CC(N5CCCC(C(=O)OCC)C5)C4=O)cc3)C2=O)C1 (stereo not given)	0	-21	39*	9	14	-6

Screens as filed in PubChem.
